Assay results published in PubChem BioAssay AID1508600 (Functional Genomics Laboratory (NCATS/FGL), 2020).
The campaign covered roughly 53,000 sequences. About 3,700 (7%) were called active. This is one part of a sample in which actives are shown more often than they occur.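 How the source made its calls: active means gene knockdowns whose robust z-score for IL-1 alpha signal is at least 2 or at most -2, so actives lie on both sides; inactive means the rest.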

Assay: Components of the Cytosolic LPS Sensing Pathway: Gene Identification via Genome-wide siRNA Screen
Conditions: RAW264.7 macrophages, IL-1a HTRF, actives lie on both sides, screened at 100 nM (by protocol), cells primed 5 h with Pam3CSK4 first
From the text: Non-canonical inflammasome activation by cytosolic LPS is a critical component of the host response to Gram-negative bacterial infection, however we lack a comprehensive understanding of the cellular processes that control this pathway. Here we describe a genome-wide siRNA screen to identify genes regulating the mouse macrophage IL-1 alpha response to cytosolic LPS.
RAW264.7 cells were maintained in complete DMEM media, comprising DMEM with 4.5 g/L glucose, 10% FBS (Gemini Bio-Products, West Sacramento, CA), 2 mM Glutamine (Lonza) and 20 mM HEPES (Lonza), hereafter complete DMEM.
The RNAi screen was conducted in 384-well format using the Ambion Silencer Mouse Genome siRNA Library (#4391425), which consists of three unique, nonoverlapping, nonpooled siRNAs for each of 17,000 gene targets. siRNA reagents ([…]) were stamped into 384-well white flat-bottom microplates (Corning, 3570) using a Velocity11 VPrep liquid handling system (Agilent) integrated into a BioCel robotic platform (Agilent) in columns 1-22, leaving columns 23-24 empty for negative (Ambion, Negative control #1) and positive (mouse Casp4) controls, respectively. The median value of each plate's negative control column was used to normalize sample wells, and the positive control was used to assess transfection efficiency and assay performance.
Lipofectamine RNAiMAX Transfection Reagent ([…]; Invitrogen) was added in […] serum-free, antibiotic-free media to plate wells using a Thermo Scientific Matrix WellMate and Microplate Stacker. Plates were incubated for 45 min at room temperature to allow for the sufficient formation of siRNA-lipid complexes. Cells were seeded at a density of 1x10^4 cells per well in 20 microL media containing 20% (vol/vol) FBS without antibiotics. The final concentration of siRNA in each well was 100 nM. Cells were cultured for 48h at 37 degrees C in 5% CO2 before addition of […] of TLR ligand Pam3CSK4 for 5 hours. The medium was then removed, replaced with […] growth media and cell were transfected with […] of LipidA and TransIT-TKO (Mirus) for 24 hour. At the end of the LipidA treatment, […] of supernatant was transferred to a 384 Greiner Bio-one non-binding low volume plate and […] of IL-1a HTRF reagent (Cisbio, 62MIL1APEH) was added and incubated at room temperature overnight. The plates were read on an EnVision plate reader (PerkinElmer). Cell viability was measured by adding 20ul Cell Titer Glo to the original plate and running a luminescence read on the EnVision. The quantified IL-1a signal for each siRNA gene-targeted well was divided by the median of the negative control wells and multiplied by 100 to achieve a negative control normalized value for each well/siRNA. This normalized value was then used to generate a robust z-score by first taking the log of each value and then by subtracting the median and dividing by the […].
For CCAGAUUCCUCUUGGCCGATT against Spryd7, the z-score was 0.36 (inactive). In the case of GGGAUGACCUGCCAUUCAUTT against Atp7a, the z-score is reported as 3.47 (active). In the case of GCUUUAUGGAUCUACCAAATT against Fbxl3, the z-score is reported as 1.81 (inactive). For GUUUGAUGAUCACUGGGUCTT against Aqp2, the z-score was 1.6 (inactive). For GGGCUAUGUUGUCUCAAAATT against Gsdma2, the z-score was 0.861 (inactive). In the case of GGUGAUGAUGUCAUACAAATT against Cav1, the z-score is reported as 3.12 (active). In the case of GGCAUAGGACUAGAAGCAGTT against Rsrc2, the z-score is reported as -1.54 (inactive). In the case of CCUCUGAGUGGAACACCUATT against Sfr1, the z-score is reported as -3.54 (active). In the case of CCAGGAACAGCUAUCGGAUTT against Homer2, the z-score is reported as -0.271 (inactive). For GGAAAAAAGGAUUUCAAACTT against Rad9b, the z-score was 1.3 (inactive). With GUGCCUUUGUGGUCUUCCUTT against Tmem179 the z-score was -1.16 (inactive). For CCGAGUCUUGAACUAGGCATT against Six2, the z-score was -2.01 (active). For GGAAGACAAUGAUGAUGUUTT against Clns1a, the z-score was -1.82 (inactive). For GCCAAAACAUUUCAGAGCCTT against Hemk1, the z-score was -0.000768 (inactive). In the case of GGAGACGAGAGGAUCCUCUTT against Chga, the z-score is reported as -1.56 (inactive). In the case of GGUAAACAGAAUAGAAUCCTT against Lcmt1, the z-score is reported as 0.622 (inactive). For GGGCUCCACUACCUAAUCATT against Gpr83, the z-score was -1.07 (inactive). In the case of “GCACAACAUCACGGUGAACTT against Adcy5”, the z-score is reported as -0.672 (inactive). In the case of CCCAUCUGUUUGAGUGUAUTT against Ms4a1, the z-score is reported as -0.305 (inactive). In the case of GCUGACAAAACUGCUAAACTT against Ctnnb1, the z-score is reported as 0.948 (inactive). For GGGAGUUAUAUUAGUCUAUTT against Rab18, the z-score was 0.436 (inactive). For CGAGCAUGCAUUCAAAGGATT against Lrrc3b, the z-score was 1.33 (inactive). With CCAUGUAAGAUGUUAAGUATT against Abcb1a the z-score was -0.265 (inactive). For GGAGUUCCAGAAGCUUCUATT against Vwa3b, the z-score was -1.72 (inactive). For GCACCUGAGAAGCUCAUUGTT against Chil5, the z-score was -1.96 (inactive). In the case of GCAAAACUGUGUCAGUAUCTT against Slco5a1, the z-score is reported as 0.901 (inactive). With GGAGUCCGCUCAGAAUUUGTT against Lhpp the z-score was -0.194 (inactive). For GGAAUUAUAAAAGACCACGTT against Kctd12b, the z-score was 2.39 (active). With GGGAUGAAGUGUUCCAUCCTT against Ccdc187 the z-score was 2.88 (active). In the case of GGACGGUCUUGCCUUCUUCTT against Fam222a, the z-score is reported as 0.901 (inactive). In the case of GCAUUUCAAUCGCACGUUUTT against Gal3st2, the z-score is reported as -0.893 (inactive). With GGGACAAGUUCAUCUGAUATT against Rin1 the z-score was 2.06 (active). With GGUCAAAAGUUCUGGACAGTT against Spin4 the z-score was 5.6 (active). With GGUCUAUCAGAUCAUCAAATT against Pde8a the z-score was 0.584 (inactive). For GGAAUUUAGAAAAUGUGACTT against Vmn1r227, the z-score was -2.67 (active). For GGAACAGGAGAAUGACAUCTT against D5Ertd579e, the z-score was -1.25 (inactive). With CCGGCAGACCUGUGACAUUTT against Rgs14 the z-score was 0.0166 (inactive). For CCCAGUUGCUAUGCUUGACTT against Defb37, the z-score was 1.68 (inactive). In the case of GGAAGAGAUUUCUAAACUUTT against Mcoln2, the z-score is reported as -1.93 (inactive). For GCUUCCCGCUAUGAGUUCATT against Shisa7, the z-score was 2.24 (active). For GCACCUCUGACAAGGUUCUTT against Plin1, the z-score was 2.65 (active). With CCAUUCUGAAUCUCUAAUCTT against Pigw the z-score was 0.134 (inactive). With GGAGUCUUCUCAAUUUGACTT against Olfr1105 the z-score was -0.617 (inactive). In the case of GGUUAUCAAGAUUGCAUGUTT against Olfr853, the z-score is reported as -0.646 (inactive). With CGACUUUUCUCAUUAUGAGTT against Ythdf1 the z-score was -2.58 (active). For GCAGAGAGAGCGUGAAUCCTT against AB124611, the z-score was 0.598 (inactive). For GGUACACAACCAUCCUUGATT against Olfr600, the z-score was -2.33 (active). With GGGACUUUGGUCAAUAAUGTT against Tcf19 the z-score was 0.247 (inactive). For GGUACAGUUACGGUCAAAUTT against Zfp952, the z-score was 0.739 (inactive). With GACAAGGUGCCAUACCAUUTT against Olfr351 the z-score was -0.373 (inactive). For CCCGGAGAGUCAUUUGUGUTT against Cpsf4, the z-score was 0.435 (inactive). With GGUACUGAUUACUCUGUAUTT against Mrps17 the z-score was -0.388 (inactive). For GGAGAAAAAGAGAUAAGGUTT against Ppp2r2b, the z-score was -0.893 (inactive). In the case of CGCAGACAGUUUGAGGCUGTT against Gpbp1, the z-score is reported as -2.34 (active). For GGCUGUUCGUGCAAGCCUATT against Bahcc1, the z-score was 0.544 (inactive). With GGAGAUCUCCAUCAUCACCTT against Usp50 the z-score was -1.52 (inactive). With GAGAGAGACAAUCCUGAAGTT against Klra22 the z-score was -0.0539 (inactive). For CCCACUACUGUAAGACAUGTT against Trim46, the z-score was 0.614 (inactive). With GGCUUAGCUUUUGUGAUUCTT against Olfr143 the z-score was -1.24 (inactive). In the case of “GGUCAUUCUCCAAGAACUATT against Ugp2”, the z-score is reported as -0.844 (inactive). In the case of GGUCAUGAAUUACUAUUCCTT against Cyth2, the z-score is reported as 1.02 (inactive). For GCCCAAGGUGAUCAUUAUUTT against Casp1, the z-score was -0.15 (inactive). In the case of GGAGCUCAAGAACAGGAUGTT against Clec3b, the z-score is reported as -0.0394 (inactive). In the case of GGAUACCAUCAUUGAUGUCTT against Dmap1, the z-score is reported as -2.29 (active). With GCAACCUGUCAUUUUGUGATT against Olfr1134 the z-score was -1.74 (inactive). With GCUCUUGGGAUGGACGAUATT against Hmgcs1 the z-score was 4.73 (active). With GCAAGUUCGAAUCCUCCGUTT against Dach2 the z-score was 4.72 (active). With GGAUUUGGAGUAGAUCAAUTT against Tial1 the z-score was 0.638 (inactive). For GGAACAUCAUCCACUGGAATT against Crhr1, the z-score was 6 (active). With CGAAGAGAAGUUAUUUGUATT against Mrps23 the z-score was 1.19 (inactive). For GGCUGUCAUACUUUCAGGGTT against Hyal5, the z-score was 2.51 (active). With GGUCAUCCUCAAGAUGAAGTT against Zfp819 the z-score was -2.82 (active). For GGCUCAUAUUUCCAUCAGATT against Tchhl1, the z-score was -1.13 (inactive). For GGAUGAAUGGAGAACUGAATT against Afap1l1, the z-score was -1.21 (inactive). For GGCCUGGGAAGUGAACAAATT against Faah, the z-score was -0.721 (inactive). In the case of “GGGACUAGACUUCUUCGGATT against Ddx52”, the z-score is reported as 0.186 (inactive). For GCUGUUUCAAAAGUCAUAUTT against Col11a1, the z-score was 1.96 (inactive). With CGAAACCUCUAAGAAGAUATT against Pole the z-score was -0.264 (inactive). For GGUUGGACGUGGUGAAGAATT against Chtf18, the z-score was -2.24 (active). For GGGUUGUCCUGAACUUUAATT against Npr1, the z-score was 0.236 (inactive). For GGAAGGUUUGUUUUGUUUGTT against Slc24a3, the z-score was 0.0291 (inactive). In the case of GGAAUUAAAAGAGCUGGGCTT against Selenon, the z-score is reported as 0.697 (inactive). With GGACUACCAUCGACCUUCATT against Nek2 the z-score was 1.15 (inactive). In the case of GGGUCUCAGCAGUGCAAACTT against Txnip, the z-score is reported as -0.486 (inactive). With CCUACACUAAAAUUCACCATT against Muc15 the z-score was -0.549 (inactive). For GGUCUGAGCUUCCAAUAACTT against Reep5, the z-score was 0.183 (inactive). With GGCCAUCUUGAAUUUUUUATT against 2410002F23Rik the z-score was 0.0652 (inactive). For GCACUUCCCUCCCUAUGCATT against Cep20, the z-score was -2.11 (active). In the case of GGACAAACUCCGAGACUCCTT against Utf1, the z-score is reported as -0.339 (inactive). For GAACUACCUGGACUUCCACTT against Cox6b1, the z-score was 2.5 (active). With GUUUCUGGAGACGGUGGAGTT against Rpl10a the z-score was 1.74 (inactive). For CGAUUUGCCUUAUUUUUCATT against Litaf, the z-score was 1.23 (inactive). In the case of CCAAGGACACUAUACAAAUTT against Fank1, the z-score is reported as 0.957 (inactive). For GCUCCAGCUUGCACUCUUGTT against Trp53i13, the z-score was 1.36 (inactive). In the case of “GGCCAAGCAUGUUUUGUCATT against Cep72”, the z-score is reported as -0.639 (inactive). For GGAAUUCCCAAAACUACUGTT against Tbck, the z-score was -1.28 (inactive). With GGGUGAAAGCUGACUUUAATT against Rnh1 the z-score was -1.57 (inactive). In the case of GCAUCGAAAAUCUUUCCAATT against Fibcd1, the z-score is reported as 1.6 (inactive). With CGGUGAUCAAUCAUUGUAATT against Tas2r113 the z-score was -2.16 (active). In the case of GCAUUUAGGUCUGAUAAAGTT against Gpr61, the z-score is reported as 0.00391 (inactive). With CCUAAACUACAGGAAUUUATT against D830014E11Rik the z-score was -0.0293 (inactive). For GGUCCUCAAUGAAAUGAGATT against Krt12, the z-score was 1.05 (inactive). With GGCAAACAAAUGGUUUGUUTT against Zfp324 the z-score was -0.544 (inactive). For CCUCCUCUCCUAAAUGCCUTT against Llcfc1, the z-score was -1.23 (inactive). In the case of GGUAUAGCAAUUUCUACAATT against Chrna2, the z-score is reported as -0.174 (inactive). For GCUCAGCAGGAAAUAACAGTT against Ccdc90b, the z-score was -2.06 (active). For GGGCCUCCUGUAAACAUCCTT against D630039A03Rik, the z-score was 0.884 (inactive). For GGGCAAGUACAAGCGUAACTT against Jph4, the z-score was -1.5 (inactive).
